Reference: the supplement of paper PMC9950053
Structures can show the parent of a compound that is named as a salt.

test system: Danio rerio larvae (5 dpf); test: combined optomotor response (time in upper well half, down vs up moving lines, periods 7-14) minus DMSO control (percentage points); higher = stronger optomotor response than DMSO larvae; conditions: 10 µM; exposure time: 3 h pre-incubation + 3 h imaging

Row | Structure (SMILES) | combined optomotor response
1 | CC(=O)S[C@@H]1CC2=CC(=O)CC[C@]2(C)[C@H]2CC[C@@]3(C)[C@@H](CC[C@@]34CCC(=O)O4)[C@H]12 [Spironolactone] | 0.523
2 | CC/C(=C(\c1ccccc1)c1ccc(OCCN(C)C)cc1)c1ccccc1 [Tamoxifen citrate] | -10.7
3 | COc1c(C)c2c(c(O)c1C/C=C(\C)CCC(=O)OCCN1CCOCC1)C(=O)OC2 [Mycophenolate mofetil] | 12.9
4 | Nc1ncn([C@@H]2O[C@H](CO)[C@@H](O)[C@H]2O)c(=O)n1 [5-Azacytidine] | 3.71
5 | CCC(=O)O[C@]1(C(=O)SCF)[C@H](C)C[C@H]2[C@@H]3C[C@H](F)C4=CC(=O)C=C[C@]4(C)[C@@]3(F)[C@@H](O)C[C@@]21C [Fluticasone propionate] | 2.4
6 | CCCN(CCc1cccs1)[C@H]1CCc2c(O)cccc2C1 [Rotigotine hydrochloride] | -12.7
7 | CCOc1cc(CC(=O)N[C@@H](CC(C)C)c2ccccc2N2CCCCC2)ccc1C(=O)O [Repaglinide] | 2.6
8 | COC(c1ccccc1)(c1ccccc1)[C@H](Oc1nc(C)cc(C)n1)C(=O)O [Ambrisentan] | 0.559
9 | Cc1ccc(N(CC2=NCCN2)c2cccc(O)c2)cc1 [Phentolamine Mesylate] | 7.07
10 | CCc1ccc(CCOc2ccc(CC3SC(=O)NC3=O)cc2)nc1 (stereo not drawn) [Pioglitazone hydrochloride] | -1.77
11 | OCCN(CCO)c1nc(N2CCCCC2)c2nc(N(CCO)CCO)nc(N3CCCCC3)c2n1 [Dipyridamole] | -1.19
12 | CCN(CC)CCNC(=O)c1c(C)[nH]c(/C=C2\C(=O)Nc3ccc(F)cc32)c1C [Sunitinib malate] | 2.67
13 | O=C(O)CCCc1ccccc1 [Sodium 4-Phenylbutyrate] | 4.62
14 | COc1ccc(-c2ccc3cc(C(=O)O)ccc3c2)cc1C12CC3CC(CC(C3)C1)C2 [Adapalene] | 0.129
15 | CC(C)(C#N)c1cc(Cn2cncn2)cc(C(C)(C)C#N)c1 [Anastrozole] | -1.87
16 | Cc1nc(Nc2ncc(C(=O)Nc3c(C)cccc3Cl)s2)cc(N2CCN(CCO)CC2)n1 [Dasatinib] | -2.04
17 | CC(CCc1ccc(O)cc1)NCCc1ccc(O)c(O)c1 (stereo not drawn) [Dobutamine hydrochloride] | 1.08

Row | Structure (SMILES) | combined optomotor response
18 | CN1CCC[C@@H]1Cc1c[nH]c2ccc(CCS(=O)(=O)c3ccccc3)cc12 [Eletriptan hydrobromide] | -0.376
19 | COc1ccc([C@@H]2Sc3ccccc3N(CCN(C)C)C(=O)[C@@H]2OC(C)=O)cc1 [Diltiazem hydrochloride] | 1.37
20 | COc1ccc(Cl)cc1C(=O)NCCc1ccc(S(=O)(=O)NC(=O)NC2CCCCC2)cc1 [Glibenclamide] | 1.3
21 | NS(=O)(=O)Cc1noc2ccccc12 [Zonisamide] | 7
22 | C=CC(=O)N1CCC[C@@H](n2nc(-c3ccc(Oc4ccccc4)cc3)c3c(N)ncnc32)C1 [Ibrutinib] | 5.02
23 | Cc1ccc(-c2cc(C(F)(F)F)nn2-c2ccc(S(N)(=O)=O)cc2)cc1 [Celecoxib] | 0.0816
24 | CCCCC(=O)N(Cc1ccc(-c2ccccc2-c2nnn[nH]2)cc1)[C@H](C(=O)O)C(C)C [Valsartan] | 7.07
25 | Nc1cccc2c1CN(C1CCC(=O)NC1=O)C2=O (stereo not drawn) [Lenalidomide] | 1.12
26 | CC(c1cc2ccccc2s1)N(O)C(N)=O (stereo not drawn) [Zileuton] | -0.859
27 | Clc1ccc(COC(Cn2ccnc2)c2ccc(Cl)cc2Cl)c(Cl)c1 (stereo not drawn) [Miconazole nitrate] | -12.3
28 | CC[C@H](C)C(=O)O[C@H]1C[C@@H](C)C=C2C=C[C@H](C)[C@H](CC[C@@H]3C[C@@H](O)CC(=O)O3)[C@H]21 [Lovastatin] | 5.24
29 | CNC(=O)c1ccccc1Sc1ccc2c(/C=C/c3ccccn3)n[nH]c2c1 [Axitinib] | 3.98
30 | CC(=O)NC[C@H]1CN(c2ccc(N3CCOCC3)c(F)c2)C(=O)O1 [Linezolid] | 6.27
31 | CC(C)c1ccc2oc3nc(N)c(C(=O)O)cc3c(=O)c2c1 [Amlexanox] | 4.64
32 | CN(C)CCC[C@@]1(c2ccc(F)cc2)OCc2cc(C#N)ccc21 [Escitalopram oxalate] | -0.7
33 | COc1cc(Nc2c(C#N)cnc3cc(OCCCN4CCN(C)CC4)c(OC)cc23)c(Cl)cc1Cl [Bosutinib] | 0.386
